# In PubChem BioAssay (NCATS):
# Results filed as inconclusive are left out. Active and inactive are the calls of the source. Calls follow the shape of the dose curve; as a rule, active = well fitted curve in the direction sought with a large enough effect; inconclusive = small, poorly fitted or top-dose-only effect, or another doubt; inactive = no such curve, though single readings can be large; an effect the other way counts as inactive or inconclusive.
# Assay: qHTS of pediatric cancer cell lines to identify multiple opportunities for drug repurposing: Primary screen for OHS-50 cells (AID 1347103); also: nearly all actives have a fitted effect of over 40% in size
# Settings: OHS-50 osteosarcoma viability, CellTiter-Glo luminescence, 48 h; series mostly up to 57.3 µM
# Outline: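 Cells (500-1,000/well) rested 5 h, then received compounds for 48 h; metabolically active cells were measured by CellTiter-Glo luminescence. Final concentrations spanned up to 46 µM (MIPE, 11-point) or 0.59 nM-46 µM (NPC, 8-point) in primary screens, 11-point in follow-ups.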
# Potency is read from the fitted curve at half-maximal effect.
row,SMILES,Potency
1,COc1cc(-c2nn(C3CCC(N4CCN(C(C)=O)CC4)CC3)c3ncnc(N)c23)ccc1NC(=O)c1cc2ccccc2n1C (configuration not stated),2.17 µM (active)
2,Cc1cc(CN2CCN(c3c(Br)cnc4nc(-c5ccc(N6CCN(C)CC6)cc5)[nH]c34)CC2)no1,30.6 µM (active)
3,COc1cc(C(=O)N2CCC(N3CCN(C)CC3)CC2)ccc1Nc1ncc2c(n1)N(C)c1ccccc1C(=O)N2C,7.69 µM (active)

# Assay: qHTS of pediatric cancer cell lines to identify multiple opportunities for drug repurposing: Primary screen for RD cells (AID 1347104); also: nearly all actives have a fitted effect of over 55% in size
# Settings: RD rhabdomyosarcoma viability, CellTiter-Glo luminescence, 48 h; series mostly up to 46 µM
# Outline: (§1)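 ATP-based luminescence (CellTiter-Glo) quantifies viability after a 48-hour exposure. Compounds are dosed across 8 or 11 final concentrations; DMSO and 2.3 µM bortezomib serve as controls.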
row,SMILES,Potency
1,COc1cc(OC2CCN(C)CC2)ccc1Nc1ncc2c(n1)n(C1CCCC1)c(=O)n2C,18.7 µM (active)
2,COC(=O)[C@]12CCC(C)(C)C[C@@H]1[C@@H]1C(=O)C=C3[C@@]4(C)C=C(C#N)C(=O)C(C)(C)[C@@H]4CC[C@@]3(C)[C@]1(C)CC2,0.526 µM (active)
3,N#CCNC(=O)c1ccc(-c2ccnc(Nc3ccc(N4CCOCC4)cc3)n2)cc1,16.6 µM (active)
4,CN(C)CCCN=c1c2ccccc2n(C)c2[nH]c(=O)n(C)c(=O)c12,13.2 µM (active)
5,Cn1c(=O)n(-c2ccc(C(C)(C)C#N)cc2)c2c3cc(-c4cnc5ccccc5c4)ccc3ncc21,0.332 µM (active)
6,COc1cc2c(Oc3ccc4[nH]c(C)cc4c3F)ncnc2cc1OCCCN1CCCC1,26.4 µM (active)
7,O=C(Nc1nc2cccc(-c3ccc(CN4CCS(=O)(=O)CC4)cc3)n2n1)C1CC1,18.7 µM (active)
8,O=C(CCCCCCC(=O)Nc1ccc([C@H]2O[C@@H](CSc3nc(-c4ccccc4)c(-c4ccccc4)o3)C[C@@H](c3ccc(CO)cc3)O2)cc1)NO,16.6 µM (active)
9,CCN1CCN(CC(=O)Nc2ccc(-c3cccc4c(=O)cc(N5CCOCC5)oc34)c3sc4ccccc4c23)CC1,0.743 µM (active)
10,NCC(=O)Nc1ccc(-n2nc(C(F)(F)F)cc2-c2ccc3c(ccc4ccccc43)c2)cc1,16.6 µM (active)
11,Cc1cc(Nc2cc(CN3CCOCC3)c3nc(C)c(Cc4ccc(Cl)cc4F)n3n2)n[nH]1,20.9 µM (active)
12,COCCOc1ccc2c(c1)ncn2-c1ccc2cccc(N3CCC(N)CC3)c2n1,29.6 µM (active)
13,Cc1cn2c(-c3cn[nH]c3)cnc2c(Nc2ccc(C(=O)N3CCNCC3)cc2F)n1,16.6 µM (active)
14,Nc1nccc(Oc2ccc(NC(=O)c3c[nH]cc(-c4ccc(F)cc4)c3=O)cc2F)c1Cl,26.4 µM (active)
15,NC(=O)c1c(OCc2c(F)cc(Br)cc2F)nsc1NC(=O)NCCCCN1CCCC1,18.7 µM (active)
16,CC(=O)c1c(C)c2cnc(Nc3ccc(N4CCNCC4)cn3)nc2n(C2CCCC2)c1=O,18.7 µM (active)
17,CC1(O)CC(c2nc(-c3ccc4ccc(-c5ccccc5)nc4c3)c3c(N)nccn23)C1 (configuration not stated),0.59 µM (active)
18,C=CC(=O)Nc1cccc(Oc2nc(Nc3ccc(N4CCN(C)CC4)cc3OC)ncc2Cl)c1,7.43 µM (active)
19,CN(C1CCc2c(c3ccccc3n2CC(=O)O)C1)S(=O)(=O)c1ccc(F)cc1 (configuration not stated),4.18 µM (active)
20,COC(=O)Nc1ccc(-c2nc(N3CCOCC3)c3cnn(C4CCN(Cc5cccnc5)CC4)c3n2)cc1,1.32 µM (active)
21,O=C(O)C1(Cc2cccc(Nc3nccs3)n2)CCC(Oc2cccc(Cl)c2F)CC1 (configuration not stated),inactive
22,O=C(O)c1ccc2cc(-c3ccc(O)c(C45CC6CC(CC(C6)C4)C5)c3)ccc2c1,5.26 µM (active)
23,COc1cc(-c2nn(C3CCC(N4CCN(C(C)=O)CC4)CC3)c3ncnc(N)c23)ccc1NC(=O)c1cc2ccccc2n1C (configuration not stated),0.662 µM (active)
24,Cc1cc(CN2CCN(c3c(Br)cnc4nc(-c5ccc(N6CCN(C)CC6)cc5)[nH]c34)CC2)no1,26.4 µM (active)
25,Nc1cccc(-c2cc3c(Oc4cccc(O)c4)ncnc3[nH]2)c1,9.35 µM (active)
26,COc1cc(C(=O)N2CCC(N3CCN(C)CC3)CC2)ccc1Nc1ncc2c(n1)N(C)c1ccccc1C(=O)N2C,14.8 µM (active)

# Assay: qHTS of pediatric cancer cell lines to identify multiple opportunities for drug repurposing: Primary screen for MG 63 (6-TG R) cells (AID 1347105); also: nearly all actives have a fitted effect of over 50% in size
# Settings: MG 63 (6-TG R) viability, CellTiter-Glo, 48 h; series mostly up to 46 µM
# Outline: as §1
row,SMILES,Potency
1,CC(C)=CCCC(C)=CCCC(C)=CCSc1ccccc1C(=O)O,3.72 µM (active)
2,COc1cc(OC2CCN(C)CC2)ccc1Nc1ncc2c(n1)n(C1CCCC1)c(=O)n2C,23.5 µM (active)
3,Cn1cc(-c2ccncc2)c(-c2ccc(OCc3ccc4ccccc4n3)cc2)n1,inactive
4,COC(=O)[C@]12CCC(C)(C)C[C@@H]1[C@@H]1C(=O)C=C3[C@@]4(C)C=C(C#N)C(=O)C(C)(C)[C@@H]4CC[C@@]3(C)[C@]1(C)CC2,0.743 µM (active)
5,N#CCNC(=O)c1ccc(-c2ccnc(Nc3ccc(N4CCOCC4)cc3)n2)cc1,18.7 µM (active)
6,Cn1c(=O)n(-c2ccc(C(C)(C)C#N)cc2)c2c3cc(-c4cnc5ccccc5c4)ccc3ncc21,0.0148 µM (active)
7,COc1cc2c(Oc3ccc4[nH]c(C)cc4c3F)ncnc2cc1OCCCN1CCCC1,23.5 µM (active)
8,O=C(Nc1nc2cccc(-c3ccc(CN4CCS(=O)(=O)CC4)cc3)n2n1)C1CC1,23.5 µM (active)
9,O=C(CCCCCCC(=O)Nc1ccc([C@H]2O[C@@H](CSc3nc(-c4ccccc4)c(-c4ccccc4)o3)C[C@@H](c3ccc(CO)cc3)O2)cc1)NO,14.8 µM (active)
10,Cc1cccc(C=NNc2cc(N3CCOCC3)nc(OCCc3ccccn3)n2)c1,inactive
11,NC1(Cc2ccc(Cl)cc2)CCN(c2ncnc3[nH]ccc23)CC1,14.8 µM (active)
12,Cn1c2ccccc2c2c3c(c4c5ccccc5n(CCC#N)c4c21)CNC3=O,14.8 µM (active)
13,Cc1cc(Nc2cc(CN3CCOCC3)c3nc(C)c(Cc4ccc(Cl)cc4F)n3n2)n[nH]1,14.8 µM (active)
14,COCCOc1ccc2c(c1)ncn2-c1ccc2cccc(N3CCC(N)CC3)c2n1,29.6 µM (active)
15,Nc1nccc(Oc2ccc(NC(=O)c3c[nH]cc(-c4ccc(F)cc4)c3=O)cc2F)c1Cl,18.7 µM (active)
16,NC(=O)c1c(OCc2c(F)cc(Br)cc2F)nsc1NC(=O)NCCCCN1CCCC1,5.9 µM (active)
17,COC(=O)C1=C(C)NC(C)=C(C(=O)OCCN2CCN(C(c3ccccc3)c3ccccc3)CC2)C1c1cccc([N+](=O)[O-])c1 (configuration not stated),inactive
18,COC(=O)Nc1ccc(-c2nc(N3CCOCC3)c3cnn(C4CCN(Cc5cccnc5)CC4)c3n2)cc1,0.235 µM (active)
19,Cc1cc(Nc2ncnc3ccc(-c4ccc(CNCCS(C)(=O)=O)o4)cc23)ccc1Oc1ccn2ncnc2c1,18.7 µM (active)
20,O=C(O)C1(Cc2cccc(Nc3nccs3)n2)CCC(Oc2cccc(Cl)c2F)CC1 (configuration not stated),18.7 µM (active)
21,O=C(O)c1ccc2cc(-c3ccc(O)c(C45CC6CC(CC(C6)C4)C5)c3)ccc2c1,0.296 µM (active)
22,Cc1cc(CN2CCN(c3c(Br)cnc4nc(-c5ccc(N6CCN(C)CC6)cc5)[nH]c34)CC2)no1,18.7 µM (active)
23,COc1cc(C(=O)N2CCC(N3CCN(C)CC3)CC2)ccc1Nc1ncc2c(n1)N(C)c1ccccc1C(=O)N2C,9.35 µM (active)
